# Most compounds without a hit are left out; they make up all but 5.9% or so of the library.
# HSF1 inh – HSF1 inhibition. NIH3T3-HGL HSE-luciferase, MG132-induced, luminescence 8 h; active compounds read low. activity change, negative = inhibition, % at 7.5 µM (by protocol). 300,000 tested, 0.77% active;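 active means more than half of replicate wells show activity change below -50%, luminescence cut by over half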;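 further: luciferase reports HSF-1 transcriptional activity via heat shock element; 0% = median of DMSO wells and -100% = zero luminescence signal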
# AHR activator – activators of human aryl hydrocarbon receptor. P35869. AHR-responsive luciferase reporter cells, luminescence. activation, % at 5 µM. 320,000 tested, 2.5% active; in the data active means activation above about 47%;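 further: 0% = vehicle wells and 100% = reference agonist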
# HSF-1 act – increases HSF-1 driven luciferase reporter signal; NIH3T3-HGL HSF-1 luciferase reporter, MG132, 8 h; 100% = twice DMSO control signal; activation, % at 9 µM; 300,000 tested, 1.7% active; AID 504408;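 active means mean replicate activation of at least 50% with a set share of replicates each reaching 50%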;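 further: 0% = median of the neutral control wells and 100% = twice that signal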
# NR0B1 inh – inhibits human nuclear receptor DAX1 | HEK293 Gal4-DAX1 luciferase reporter, luminescence | 340,000 tested, 0.99% active | AID 504766 | inhibition, % at 6.75 µM;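 active means inhibition above the mean over all tested compounds plus 3 SD, cut at about 4.2% in these data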;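 further: 0% = DAX1-transfected cells with DMSO and 100% = empty-vector control cells with DMSO; inhibition shows as a rise in luminescence from relieved DAX1 repression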
# Target sequence (P51843 207-470 limits assumed): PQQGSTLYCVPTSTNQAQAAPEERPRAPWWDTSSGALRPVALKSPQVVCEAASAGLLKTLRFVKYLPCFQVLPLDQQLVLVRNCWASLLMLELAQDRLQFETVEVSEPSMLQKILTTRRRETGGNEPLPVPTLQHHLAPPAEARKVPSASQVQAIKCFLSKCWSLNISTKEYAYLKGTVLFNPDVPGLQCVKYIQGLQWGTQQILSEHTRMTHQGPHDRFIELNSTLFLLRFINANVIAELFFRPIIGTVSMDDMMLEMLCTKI
# HSP90 inh – HSP90 refolding inhibition in rabbit reticulocyte lysate; 290,000 tested, 0.91% active; inhibition, % at 5.6 µM; luciferase refolding luminescence, 3 h;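 active means inhibition above the screen-wide mean plus 3 SD, computed separately per campaign, cut at about 16% in these data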;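 further: 0% = DMSO wells and 100% = 60 µM geldanamycin wells; inhibitors lower the luminescence because luciferase stays unfolded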
# FXN GAA850 act – increases GAA850 frataxin promoter reporter activity; HEK293 lucGAA850 FXN promoter luciferase reporter, 24 h; percent of 10 µM SAHA response; activation, % at 6 µM; 360,000 tested, 0.56% active;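 active means activation above the average of all compounds screened plus 3 SD, cutoff fixed separately per campaign, cut at about 7.5% in these data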;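 further: 0% = DMSO wells and 100% = 10 µM SAHA wells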
# * marks the source's active call; other numbers are inactive results; · = no result given.
SMILES,HSF1 inh,AHR activator,HSF-1 act,NR0B1 inh,HSP90 inh,FXN GAA850 act
CC(C)CC(C)NC(=O)c1ccc(C(F)(F)F)cc1 (stereo unspecified),6,2,-11,4.7*,1,3
CCCc1nnc(NC(=O)CCC(=O)N2CCN(S(=O)(=O)c3ccc(F)cc3)CC2)s1,-86*,2,-88,1,0,-1
CCCn1c(NC(=O)c2ccccc2)nc2ccccc21,0,46,6,0,2,-1
Cc1cc(C)nc(SCc2cn3cc(Cl)ccc3n2)n1,42,23,64*,0,-2,0
CCOC(=O)N/N=C\c1ccc([N+](=O)[O-])s1,9,6,8,-1,-1,4
Cc1ccnc(NC(=S)NC(=O)c2ccco2)c1,3,3,31,2,-3,2
Cn1c2ccccc2n2c(=O)cc(-c3ccccc3)c(C#N)c12,-1,-4,17,5.4*,2,4
CC(C)N(C(=O)COC(=O)c1cccc(N(C)C)c1)c1ccccc1,5,-1,13,-2,7,-3
CC(=O)Nc1cccc(Nc2nc(-c3ccccc3)nc3ccccc23)c1,·,62*,·,-2,0,-2
N#Cc1cc2c(=O)n3ccccc3nc2n(CCCn2ccnc2)c1=N,1,102*,12,1,1,-1
CCOC(=O)N1CCN(C(=O)C2CCCN(S(=O)(=O)c3cc(C)ccc3OC)C2)CC1 (stereo unspecified),-9,0,3,-1,2,2
C[C@@H]1CN([C@@H](C)CO)C(=O)CCCn2nncc2CO[C@H]1CN(C)Cc1cccc(O)c1,·,·,·,0,·,-1
CCc1ccc(NC(=O)Cn2nnc(C(=O)NCc3ccco3)c2N)cc1,-1,1,18,0,0,0
Cc1cc(=O)oc2cc(OCC(=O)Nc3ccc(F)cc3F)ccc12,·,·,·,1,·,0
Cc1cc(C(=O)COc2ccccc2[N+](=O)[O-])c(C)n1C1CC1,22,63*,7,1,1,2
Cc1ccc(N2C(=O)[C@@H]3C(C(=O)C(c4ccccc4)c4ccccc4)=NN[C@@H]3C2=O)cc1,17,-1,53*,0,3,0
COc1cc(C(=O)N2CCN(C(=O)CC(C)C)CC2)cc(OC)c1OC,-73*,1,-78,0,0,4
COc1ccc(NC(=O)COC(=O)c2ccc(C)c(S(=O)(=O)N3CCCCC3)c2)cc1,·,-1,·,0,·,3
Cc1c(Cl)cccc1NC(=O)CNC(=O)CCS(=O)(=O)c1ccc(F)cc1,·,0,·,0,·,-1
Cc1[nH]c2ccccc2c1C(=O)Cn1c(=O)oc2ccccc21,33,1,76*,-1,3,-1
Cc1ccc(N2C(=O)Nc3ccccc3S2(=O)=O)cc1Cl,-2,-1,26,-1,-2,0
NNC(=O)c1nc(Cl)c(Cl)c(N)c1Cl,0,77*,3,-1,0,1
C/C(=N\NC(N)=O)c1ccc(Cl)s1,1,1,-5,0,2,2
O=C(CSCCS(=O)(=O)c1ccc(Cl)cc1)Nc1ccccc1,6,-4,8,1,5,0
Cc1cc(C)c(C)c(S(=O)(=O)Nc2ccccc2C(=O)NCCCN2CCOCC2)c1C,-6,1,7,-1,-1,1
SMILES,HSF1 inh,AHR activator,HSF-1 act,NR0B1 inh,HSP90 inh,FXN GAA850 act
Cc1nc2ccc(C(=O)N3CCC(O)(Cc4ccccc4)CC3)cn2c1N(C)C(=O)CCc1ccccc1,·,·,·,·,·,0
COc1ccc(COC(=O)C2CCN(S(=O)(=O)c3ccc(C)cc3)CC2)cc1,-4,1,-6,2,·,-1
O=C(O)c1ccc(S(=O)(=O)NCc2ccc3c(c2)OCO3)cc1,0,-1,8,0,-3,2
C#CCC(NC(=O)c1ccc(C(F)(F)F)cc1)C(=O)NCCC (stereo unspecified),·,2,·,2,·,0
CCN(CCCNC(=O)C1CCC(=O)N1Cc1ccccc1Cl)c1cccc(C)c1 (stereo unspecified),56,-2,77*,-1,-3,-5
COc1ccccc1Nc1nc(NCC(C)C)nc(N)c1[N+](=O)[O-],-11,79*,-20,-2,5,3
Oc1[nH]c2ccccc2c1/C=N/c1nccs1,-6,53*,4,2,2,1
COc1ccccc1OCc1ccc(C(=O)NN)o1,1,31,7,0,2,3
COc1ccc(S(=O)(=O)N(C)C)cc1NC(=O)c1ccc2c(c1)OCCO2,·,0,·,0,·,-1
Cc1sc(NC(=O)Cc2ccc3c(c2)OCO3)nc1-c1ccc2c(c1)CCN2C(=O)c1cccc(F)c1,-2,73*,2,-1,3,-1
O=C(N/N=C/c1cc(Br)ccc1O)Nc1ccccc1,-6,51*,-6,0,-4,1
O=[N+]([O-])c1cc([N+](=O)[O-])c(N2CCOCC2)cc1NCc1ccccc1,48,-2,109*,3,-1,0
O=c1cc(-c2ccccc2)[nH]c2ccc(F)cc12,-11,58*,-2,1,-4,0
Cc1ccc(CNc2c(C=O)c(=O)[nH]c3ccccc23)cc1,17,3,63*,0,2,1
CC1CCCCN1C(=O)c1cc(-c2ccc(Cl)c(Cl)c2)on1 (stereo unspecified),36,-5,57*,1,6,6
O=C(Cn1nc(-c2ccccc2F)ccc1=O)Nc1ccc(S(=O)(=O)N2CCCCCC2)cc1,-4,7,-10,6.6*,1,3
Cc1cc(-c2nnc(CCC(=O)NCC(C)c3ccccc3)o2)no1 (stereo unspecified),11,6,18,1,2,2
CN(C)c1ccc(-c2nc3n(n2)C(c2cccnc2)C2=C(CC(C)(C)CC2=O)N3)cc1 (stereo unspecified),-70*,5,-76,-1,-2,0
CCOC(=O)CCc1ccc(NC(=O)/C=C/c2ccc([N+](=O)[O-])o2)cc1,2,·,2,-2,·,7
COc1ccc(/C=C2\SC(=S)N(NC(=O)c3ccncc3)C2=O)cc1OC,14,-1,24,·,-3,·
O=C(/C=C/c1ccc([N+](=O)[O-])cc1)N1CCN(c2ccccc2F)CC1,-1,4,17,5.2*,0,-1
Cc1cc(/C=C2/C(=O)NN(c3ccccc3)C2=O)c(C)n1-c1ccc(O)cc1,-69*,25,-69,-2,-2,-9
Cc1nnc(SCC(=O)Nc2ccc(Cl)cn2)n1Cc1ccccc1,-2,6,-3,6.0*,-4,-2
N#C/C(=C\c1c[nH]c2ccc(Br)cc12)c1ccccn1,3,44,2,0,0,-2
CC(C)c1nnc(NC(=O)COc2ccc3c(c2)OCO3)s1,8,38,37,1,-2,2
CCNc1c([N+](=O)[O-])c(=O)n(CC)c2ccccc12,-10,2,2,·,2,1
CC1CCN(S(=O)(=O)c2ccc(Cl)cc2)CC1,-7,0,6,-1,-4,0
O=c1oc2ccccc2c(Nc2cccc3cccnc23)c1[N+](=O)[O-],14,57*,33,-1,4,2
O=C(Cc1ccc(F)cc1)Nc1ccc(S(=O)(=O)N2CCCC2)cc1,-2,2,-15,-1,·,0
C(=N\N1CCN(Cc2cccc3ccccc23)CC1)/c1cccnc1,16,3,62*,-1,-5,0

# Screening data: PubChem BioAssay, several laboratories
